# According to PubChem BioAssay (Tox21):
# Several values for one entry are separate records, joined by “and”; a condition that tells them apart may be missing. Equal entries are not always repeated. Records with an inconclusive call do not appear. Entries that show only a call come without a potency. Some compounds were tested as several samples or in several runs, with calls that do not always agree. Activity calls are given as the source filed them. Unless noted, calls come from the whole dose curve; as a rule, active = well fitted curve in the direction sought with a large enough effect in the repeat runs; inconclusive = weak or mixed curves; inactive = no such curve, though single readings can be large; an effect the other way counts as inactive or inconclusive.
# Key:
# [1] = target: Aryl hydrocarbon receptor (Homo sapiens) (UniProt P35869); assay: qHTS assay to identify small molecule that activate the aryl hydrocarbon receptor (AhR) signaling pathway (AID 743085); note: nearly all actives have a fitted effect of over 15% in size; note: potency is the fitted concentration of half-maximal effect;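 for activation: HG2L7.5c1 human HepG2 liver cells with stably integrated DRE-driven firefly reporter; series mostly up to about 70 µM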
# Summary of the method: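 24 h compound exposure, 37C, HepG2-derived HG2L7.5c1 cells with DRE-responsive luciferase. Readouts: fluorescence viability, then luminescence at room temperature after 30 min.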
# [2] = target: Peroxisome proliferator-activated receptor gamma (Homo sapiens) (UniProt P37231); assay: qHTS assay to identify small molecule agonists of the peroxisome proliferator-activated receptor gamma (PPARg) signaling pathway (AID 743094; active = well fitted activation curve with a large enough effect in the signal ratio in the repeat runs, not every such curve was filed as active; the % refers to the signal ratio)
# Summary of the method: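 Cell-based bla reporter, HEK293H background, PPARg-driven UAS. Pre-incubation 5 h, 37C, 5% CO2. Compound 17 h, 37C. Substrate 1 h RT; fluorescence.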
# [3] = qHTS assay to identify small molecule agonists of the peroxisome proliferator-activated receptor delta (PPARd) signaling pathway - cell viability counter screen (AID 743211); note: nearly all actives have a fitted effect of over 55% in size; note: potency is the fitted concentration of half-maximal effect
# Summary of the method: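 Luminescent ATP viability assay (CellTiter-Glo, 30 min RT) in UAS-bla HEK293H cells carrying the PPAR delta reporter construct, 3000 cells/well, after a 17 h compound treatment at 37 C.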
# [4] = target: Peroxisome proliferator-activated receptor delta (Homo sapiens) (UniProt Q03181); assay: qHTS assay to identify small molecule agonists of the peroxisome proliferator-activated receptor delta (PPARd) signaling pathway (AID 743212; calls by dose curve;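 note: HEK293H cells with PPARd UAS beta-lactamase reporter GeneBLAzer system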)
# Summary of the method: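 Steps: seed PPARd-bla HEK293H cells; incubate 5 h, 37 C, 5% CO2; add compounds in DMSO; incubate, 37 C; add LiveBLAzer B/G FRET substrate; hold 2 h at room temperature; measure fluorescence.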
# [5] = qHTS assay to identify small molecule antagonists of the peroxisome proliferator-activated receptor delta (PPARd) signaling pathway - cell viability counter screen (AID 743213); note: nearly all actives have a fitted effect of over 50% in size; note: potency is the fitted concentration of half-maximal effect
# Summary of the method: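 Luminescence from CellTiter-Glo, added after the bla read and incubated 30 min at room temperature, gives viability of HEK293H PPARd-bla cells exposed to compounds for 17 h at 37 C with 300 nM L165041.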
# [6] = qHTS assay to identify aromatase inhibitors - cell viability counter screen (AID 743084);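 note: cells stimulated with testosterone during compound exposure; nearly all actives have a fitted effect of over 55% in size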; note: potency is the fitted concentration of half-maximal effect
# [7] = qHTS assay to identify small molecule that activate the aryl hydrocarbon receptor (AhR) signaling pathway - cell viability counter screen (AID 743086); note: nearly all actives have a fitted effect of over 45% in size; note: potency is the fitted concentration of half-maximal effect
# Summary of the method: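 Cytotoxicity counter screen: CellTiter-Fluor signal (30 min, 37 C) in 4000 HepG2 cells/well carrying the DRE-luciferase reporter, following 24 h compound exposure at 37 C.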
# [8] = qHTS assay to identify small molecule antagonists of the peroxisome proliferator-activated receptor gamma (PPARg) signaling pathway - cell viability counter screen (AID 743194); note: nearly all actives have a fitted effect of over 55% in size; note: potency is the fitted concentration of half-maximal effect
# Summary of the method: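 Viability was measured as CellTiter-Glo luminescence in GeneBLAzer PPARg UAS-bla HEK293H cells. These cells had been exposed 17 h at 37 C to compounds together with rosiglitazone at 50 nM final, with the beta-lactamase readout taken in the same wells.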
# [9] = qHTS assay for small molecule agonists of the antioxidant response element (ARE) signaling pathway - cell viability counter screen (AID 743203; calls by dose curve; note: nearly all actives have a fitted effect of over 55% in size; note: potency is the fitted concentration of half-maximal effect)
# Summary of the method: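 Measured in the same wells as the beta-lactamase ARE reporter, this read-out is CellTiter-Glo luminescence from HepG2 ARE-bla cells given compounds for 16 hrs.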
# [10] = qHTS assay for small molecule activators of the heat shock response signaling pathway - cell viability counter screen (AID 743209); note: nearly all actives have a fitted effect of over 50% in size; note: potency is the fitted concentration of half-maximal effect
# Summary of the method: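 Same-well multiplex: after 2.5 h room-temperature incubation with LiveBLAzer B/G substrate and fluorescence reading, CellTiter-Glo reagent was added to HSE-bla HeLa cells that had received compound for 5 h at 37 C; luminescence read after 30 min.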
# [11] = target: Peroxisome proliferator-activated receptor delta (Homo sapiens) (UniProt Q03181); assay: qHTS assay to identify small molecule antagonists of the peroxisome proliferator-activated receptor delta (PPARd) signaling pathway (AID 743215; active = well fitted inhibition curve with a large enough effect in the signal ratio in the repeat runs, not every such curve was filed as active; the % refers to the signal ratio;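 note: cells stimulated with agonist L165041 at 300 nM final during compound exposure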; note: potency is the fitted concentration of half-maximal effect)
# Summary of the method: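 Fluorescence from cleaved LiveBLAzer B/G FRET substrate (2 h, room temperature) reports PPARd-driven beta-lactamase in HEK293H UAS-bla cells. Cells had been treated 17 h at 37 C with compound plus 300 nM final L165041.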
# [12] = qHTS assay to identify small molecule agonists of the farnesoid-X-receptor (FXR) signaling pathway - cell viability counter screen (AID 743218); note: nearly all actives have a fitted effect of over 45% in size; note: potency is the fitted concentration of half-maximal effect
# Summary of the method: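 Readout: CellTiter-Glo luminescence, 30 min RT, multiplexed after the FXR-bla FRET reading. HEK 293T FXR-UAS-bla cells received compound 5 h post-plating and were incubated 16 h at 37 C.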
# [13] = qHTS assay to identify small molecule antagonists of the farnesoid-X-receptor (FXR) signaling pathway - cell viability counter screen (AID 743221; active = well fitted cell-killing curve with a large enough effect in the repeat runs, not every such curve was filed as active; note: nearly all actives have a fitted effect of over 50% in size; note: potency is the fitted concentration of half-maximal effect)
# Summary of the method: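 In GeneBLAzer FXR-UAS-bla HEK 293T cells stimulated with 50 uM chenodeoxycholic acid (final), compounds acted for 16 h at 37 C. Viability was assessed afterwards by CellTiter-Glo luminescence.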
# [14] = target: Vitamin D3 receptor (Homo sapiens) (UniProt P11473); assay: qHTS assay to identify small molecule antagonists of the vitamin D receptor (VDR) signaling pathway (AID 743223; active = well fitted inhibition curve with a large enough effect in the signal ratio in the repeat runs, not every such curve was filed as active; the % refers to the signal ratio; note: potency is the fitted concentration of half-maximal effect)
# Summary of the method: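 Agonist 1alpha,25-dihydroxyvitamin D3 (3 nM in well) was added with each compound to VDR-bla cells preincubated 4 h. Cells stood 16 h at 37C, then FRET substrate 2 h at room temperature; fluorescence intensity recorded.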
# [15] = target: Bile acid receptor (Homo sapiens) (UniProt Q96RI1); assay: qHTS assay to identify small molecule agonists of the farnesoid-X-receptor (FXR) signaling pathway (AID 743220; active = well fitted activation curve with a large enough effect in the signal ratio in the repeat runs, not every such curve was filed as active; the % refers to the signal ratio)
# Summary of the method: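 FXR-UAS-bla HEK 293T cells carrying a UAS-driven beta-lactamase reporter were plated for 5 h at 37C/5% CO2, then exposed to DMSO-dissolved Tox21 10K compounds for 16 h at 37C. A LiveBLAzer B/G FRET substrate was loaded for 2 h at room temperature before fluorescence reading.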
# [16] = qHTS assay for small molecule activators of the heat shock response signaling pathway (AID 743210; active = well fitted activation curve with a large enough effect in the signal ratio in the repeat runs, with a control signal flat, not every such curve was filed as active; the % refers to the signal ratio;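 note: HeLa cells with beta-lactamase reporter driven by heat shock elements; series mostly up to about 63 µM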)
# Summary of the method: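 Fluorescence from a cleaved B/G FRET substrate (2.5 h, room temp) reports HSE-driven beta-lactamase in HeLa cells treated 5 h at 37 C with DMSO-dissolved compounds.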
# [17] = target: Bile acid receptor (Homo sapiens) (UniProt Q96RI1); assay: qHTS assay to identify small molecule antagonists of the farnesoid-X-receptor (FXR) signaling pathway (AID 743217; active = well fitted inhibition curve with a large enough effect in the signal ratio in the repeat runs, not every such curve was filed as active; the % refers to the signal ratio)
# Summary of the method: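 FRET fluorescence after 2 h room-temperature LiveBLAzer loading gives the readout. Prior step: FXR-bla HEK 293T cells, seeded and incubated 5 h, received test compounds plus 50 uM final CDCA for 16 h at 37 °C.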
# [18] = target: Peroxisome proliferator-activated receptor gamma (Homo sapiens) (UniProt P37231); assay: qHTS assay to identify small molecule antagonists of the peroxisome proliferator-activated receptor gamma (PPARg) signaling pathway (AID 743191; calls by dose curve; note: potency is the fitted concentration of half-maximal effect; nearly all actives have a fitted effect of over 30% in size)
# Summary of the method: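 Beta-lactamase reporter under UAS control in HEK293H PPARg-bla cells; compound treatment 17 h at 37C. Read-out: fluorescence intensity after 1 h room-temperature incubation with LiveBLAzer B/G FRET substrate.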
# [19] = qHTS assay for small molecule agonists of the antioxidant response element (ARE) signaling pathway (AID 743202; active = well fitted activation curve with a large enough effect in the signal ratio in the repeat runs, not every such curve was filed as active; the % refers to the signal ratio; note: potency is the fitted concentration of half-maximal effect)
# Summary of the method: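 Beta-lactamase reporter activity, read as fluorescence intensity, reflects ARE/Nrf2 pathway induction in HepG2 cells after 16 h compound exposure at 37 C; substrate loading was 2 h at room temperature.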
# [20] = target: Vitamin D3 receptor (Homo sapiens) (UniProt P11473); assay: qHTS assay to identify small molecule agonists of the vitamin D receptor (VDR) signaling pathway (AID 743222; calls by dose curve)
# Summary of the method: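 Following 4 h attachment at 37C, VDR-bla cells (2,000 per well) received DMSO-dissolved compounds or controls. After 16 h incubation, LiveBLAzer B/G FRET substrate was added and fluorescence read 2 h later at room temperature.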
# Chain of Aryl hydrocarbon receptor (Homo sapiens) (P35869 whole entry, looked up): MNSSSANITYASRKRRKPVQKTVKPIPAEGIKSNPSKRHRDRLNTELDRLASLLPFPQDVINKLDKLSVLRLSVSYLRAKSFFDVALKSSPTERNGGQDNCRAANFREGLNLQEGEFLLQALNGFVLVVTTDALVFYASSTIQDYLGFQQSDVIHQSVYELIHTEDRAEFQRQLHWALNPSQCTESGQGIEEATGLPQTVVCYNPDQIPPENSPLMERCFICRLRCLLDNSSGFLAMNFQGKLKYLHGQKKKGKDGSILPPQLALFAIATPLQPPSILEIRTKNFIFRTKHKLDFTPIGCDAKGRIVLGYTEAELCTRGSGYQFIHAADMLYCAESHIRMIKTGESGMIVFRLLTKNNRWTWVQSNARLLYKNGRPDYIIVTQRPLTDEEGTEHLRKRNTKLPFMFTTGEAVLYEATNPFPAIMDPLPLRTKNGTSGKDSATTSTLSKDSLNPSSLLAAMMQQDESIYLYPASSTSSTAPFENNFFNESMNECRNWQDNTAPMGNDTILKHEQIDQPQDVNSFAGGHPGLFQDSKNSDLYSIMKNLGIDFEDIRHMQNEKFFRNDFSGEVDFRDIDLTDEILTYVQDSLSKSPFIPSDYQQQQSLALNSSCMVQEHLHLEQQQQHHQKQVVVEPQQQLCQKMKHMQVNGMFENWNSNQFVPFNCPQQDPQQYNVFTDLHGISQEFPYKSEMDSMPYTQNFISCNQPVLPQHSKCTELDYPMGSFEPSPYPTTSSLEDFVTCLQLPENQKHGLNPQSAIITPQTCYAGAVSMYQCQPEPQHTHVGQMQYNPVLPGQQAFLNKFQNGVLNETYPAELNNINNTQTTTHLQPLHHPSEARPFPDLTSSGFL
# Chain of Vitamin D3 receptor (Homo sapiens) (P11473 whole entry, looked up): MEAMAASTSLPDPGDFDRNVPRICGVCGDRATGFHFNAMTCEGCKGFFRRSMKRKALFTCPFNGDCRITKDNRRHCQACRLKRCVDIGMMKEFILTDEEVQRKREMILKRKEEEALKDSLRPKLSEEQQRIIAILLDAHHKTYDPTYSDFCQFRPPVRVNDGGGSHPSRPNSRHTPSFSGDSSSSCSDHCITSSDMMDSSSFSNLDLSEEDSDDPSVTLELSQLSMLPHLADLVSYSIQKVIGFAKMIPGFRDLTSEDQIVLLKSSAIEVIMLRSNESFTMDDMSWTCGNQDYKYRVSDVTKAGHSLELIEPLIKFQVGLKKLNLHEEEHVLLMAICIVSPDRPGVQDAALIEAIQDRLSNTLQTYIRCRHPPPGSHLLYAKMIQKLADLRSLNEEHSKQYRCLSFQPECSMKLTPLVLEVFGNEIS
# Chain of Peroxisome proliferator-activated receptor gamma (Homo sapiens) (P37231 whole entry, looked up): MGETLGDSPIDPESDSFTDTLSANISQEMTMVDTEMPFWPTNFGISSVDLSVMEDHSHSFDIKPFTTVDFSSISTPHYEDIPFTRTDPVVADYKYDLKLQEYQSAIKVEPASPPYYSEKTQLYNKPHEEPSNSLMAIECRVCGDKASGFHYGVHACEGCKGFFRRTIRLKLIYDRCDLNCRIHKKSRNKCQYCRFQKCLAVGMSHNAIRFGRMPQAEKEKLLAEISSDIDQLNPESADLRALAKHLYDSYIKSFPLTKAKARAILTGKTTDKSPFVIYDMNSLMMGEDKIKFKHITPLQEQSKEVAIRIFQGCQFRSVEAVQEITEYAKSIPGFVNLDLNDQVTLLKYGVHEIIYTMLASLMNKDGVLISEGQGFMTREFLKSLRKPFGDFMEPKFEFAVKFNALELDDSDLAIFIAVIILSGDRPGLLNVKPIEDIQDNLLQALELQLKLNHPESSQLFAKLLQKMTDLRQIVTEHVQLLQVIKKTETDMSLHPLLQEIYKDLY
# Chain of Bile acid receptor (Homo sapiens) (Q96RI1 whole entry, looked up): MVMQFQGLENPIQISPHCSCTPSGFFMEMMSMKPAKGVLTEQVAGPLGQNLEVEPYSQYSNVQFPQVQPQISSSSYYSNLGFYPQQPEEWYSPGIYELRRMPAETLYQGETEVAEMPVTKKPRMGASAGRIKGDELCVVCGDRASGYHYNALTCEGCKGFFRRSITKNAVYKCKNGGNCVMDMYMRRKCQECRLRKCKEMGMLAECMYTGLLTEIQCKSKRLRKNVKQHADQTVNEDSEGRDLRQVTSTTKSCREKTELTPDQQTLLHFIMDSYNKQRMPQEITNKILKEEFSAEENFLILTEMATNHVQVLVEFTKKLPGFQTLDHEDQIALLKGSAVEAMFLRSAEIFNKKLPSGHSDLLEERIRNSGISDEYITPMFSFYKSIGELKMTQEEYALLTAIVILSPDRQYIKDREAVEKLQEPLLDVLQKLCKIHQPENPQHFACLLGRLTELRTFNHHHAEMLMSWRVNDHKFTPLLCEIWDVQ
# Chain of Peroxisome proliferator-activated receptor delta (Homo sapiens) (Q03181 whole entry, looked up): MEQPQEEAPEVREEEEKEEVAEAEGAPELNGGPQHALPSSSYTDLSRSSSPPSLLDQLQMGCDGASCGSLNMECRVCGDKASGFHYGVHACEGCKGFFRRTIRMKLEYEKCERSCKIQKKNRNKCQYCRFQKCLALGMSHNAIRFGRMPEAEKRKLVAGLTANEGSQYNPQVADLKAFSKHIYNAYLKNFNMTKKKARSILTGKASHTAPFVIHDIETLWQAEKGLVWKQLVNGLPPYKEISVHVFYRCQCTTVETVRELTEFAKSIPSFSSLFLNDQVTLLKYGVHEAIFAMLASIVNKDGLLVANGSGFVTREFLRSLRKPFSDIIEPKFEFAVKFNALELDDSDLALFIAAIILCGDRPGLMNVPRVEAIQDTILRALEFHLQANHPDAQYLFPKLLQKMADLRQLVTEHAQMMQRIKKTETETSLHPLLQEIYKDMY
smiles,measurement,setting,value
Nc1ccc(O)c([N+](=O)[O-])c1,Potency,[1],43.3 µM (active)
same,Potency,[2],inactive
same,Potency,[3],inactive
same,Potency,[4],inactive
same,Potency,[5],inactive
CCCCCCCCCCCC[N+](C)(C)Cc1ccccc1,Potency,[6],inactive and 67.3 µM (active)
same,Potency,[1],inactive
same,Potency,[7],59.2 µM (active)
same,Potency,[8],17 µM (active) and 15 µM (active) and 26.6 µM (active)
same,Potency,[9],26.8 µM (active) and 29.7 µM (active)
same,Potency,[10],34 µM (active) and 18.9 µM (active) and 16.8 µM (active)
same,Potency,[3],27 µM (active) and 18.9 µM (active) and 23.7 µM (active)
same,Potency,[5],19.1 µM (active) and 18.9 µM (active) and 15 µM (active)
same,Potency,[11],26.6 µM (active)
same,Potency,[12],17 µM (active) and 21.2 µM (active)
same,Potency,[13],53.9 µM (active) and 59.7 µM (active) and 29.8 µM (active)
same,Potency,[14],42.8 µM (active) and 53.2 µM (active)
NC(=O)n1c(O)c(C(=O)c2cccs2)c2cc(Cl)ccc21,Potency,[6],inactive
same,Potency,[1],23.7 µM (active)
same,Potency,[7],inactive
same,Potency,[3],inactive
same,Potency,[12],inactive
same,outcome,[15],inactive
same,Potency,[13],inactive
O=C1OC2(c3ccccc31)c1cc(Br)c(O)c(Br)c1Oc1c2cc(Br)c(O)c1Br,Potency,[6],9.44 µM (active) and 2.2 µM (active) and 4.45 µM (active)
same,Potency,[1],inactive
same,Potency,[7],10.6 µM (active) and 2.77 µM (active) and 6.28 µM (active)
same,Potency,[8],inactive
same,Potency,[9],inactive
same,Potency,[10],inactive
same,Potency,[3],inactive
same,Potency,[5],inactive
same,Potency,[12],inactive
same,Potency,[13],inactive
C1=CC2C3C=CC(C3)C2C1 (stereo not drawn),Potency,[6],inactive
same,Potency,[7],inactive
same,Potency,[9],inactive
same,Potency,[10],inactive
same,Potency,[5],inactive
same,Potency,[13],inactive
CC/C(=C(\c1ccccc1)c1ccc(OCCN(C)C)cc1)c1ccccc1,Potency,[6],27.3 µM (active) [middle of 5 runs]
same,Potency,[1],inactive
same,Potency,[7],inactive and 61.6 µM (active)
same,Potency,[9],19.5 µM (active) and 27.3 µM (active) and 26.6 µM (active)
same,Potency,[10],inactive and 35 µM (active) and 43.6 µM (active)
same,outcome,[16],inactive
same,Potency,[5],54.9 µM (active) and 17.5 µM (active)
same,Potency,[13],inactive and 49.4 µM (active) and 54.9 µM (active)
COc1ccc(C(Cl)=C(c2ccc(OC)cc2)c2ccc(OC)cc2)cc1,Potency,[6],inactive
same,Potency,[1],inactive
same,Potency,[7],inactive
same,Potency,[8],inactive
same,Potency,[9],inactive
same,Potency,[10],inactive
same,outcome,[16],inactive
same,Potency,[3],inactive
same,Potency,[5],inactive
same,Potency,[11],inactive
same,Potency,[12],inactive
same,Potency,[13],inactive
same,Potency,[14],inactive
CCc1nc(N)nc(N)c1-c1ccc(Cl)cc1,Potency,[6],inactive
same,Potency,[1],inactive
same,Potency,[7],inactive
same,Potency,[8],inactive
same,Potency,[9],5.31 µM (active)
same,Potency,[10],inactive
same,outcome,[16],inactive
same,Potency,[5],inactive
same,Potency,[11],inactive
same,Potency,[17],inactive
same,outcome,[15],inactive
same,Potency,[13],24.9 µM (active)
same,Potency,[14],inactive
CCCCCCc1ccc(O)cc1O,Potency,[1],inactive
same,Potency,[7],inactive
same,Potency,[2],inactive
same,Potency,[18],11.9 µM (active)
same,Potency,[8],inactive
same,Potency,[19],24.4 µM (active) and 26.6 µM (active)
same,Potency,[9],inactive
same,Potency,[10],inactive
same,outcome,[16],inactive
same,Potency,[3],43.8 µM (active) and inactive
same,Potency,[5],inactive
same,Potency,[12],inactive
same,Potency,[13],inactive
same,Potency,[14],inactive
CCOC(N)=O,Potency,[6],inactive
same,Potency,[7],inactive
same,Potency,[8],inactive
same,Potency,[19],inactive
same,Potency,[9],inactive
same,Potency,[10],inactive
same,Potency,[3],inactive
same,Potency,[5],inactive
same,Potency,[11],inactive
same,Potency,[12],inactive
same,Potency,[13],inactive
C/C=C/C=C/C(=O)O,Potency,[6],inactive
same,Potency,[1],inactive
same,Potency,[7],inactive
same,Potency,[8],inactive
same,activation,[19],7.69% [at 8.36 µM] (inactive)
same,Potency,[9],inactive
same,Potency,[10],inactive
same,Potency,[3],inactive
same,Potency,[5],inactive
same,Potency,[12],inactive
same,Potency,[13],inactive
same,Potency,[14],inactive
Cc1ccc(S(=O)(=O)O)cc1,Potency,[6],inactive
same,Potency,[7],inactive
same,Potency,[8],inactive
same,Potency,[19],inactive
same,Potency,[9],inactive
same,Potency,[10],inactive
same,Potency,[3],inactive
same,Potency,[5],inactive
same,Potency,[12],inactive
same,Potency,[13],inactive
CC(C)NCC(O)c1ccc(O)c(O)c1 (stereo not drawn),Potency,[6],inactive
same,Potency,[1],inactive
same,Potency,[7],inactive
same,Potency,[8],inactive
same,Potency,[19],inactive
same,Potency,[9],inactive
same,Potency,[10],inactive
same,Potency,[3],inactive
same,Potency,[5],inactive
same,Potency,[12],inactive
same,Potency,[13],inactive
same,Potency,[14],inactive
O=C(Nc1ncc([N+](=O)[O-])s1)c1cccs1,Potency,[1],2.98 µM (active)
same,Potency,[7],inactive
same,Potency,[11],inactive
same,Potency,[17],inactive
same,outcome,[15],inactive
same,Potency,[14],inactive
CN[C@H]1CC[C@@H](c2ccc(Cl)c(Cl)c2)c2ccccc21,Potency,[1],inactive
same,Potency,[7],inactive
same,Potency,[9],18.8 µM (active)
same,Potency,[3],21.1 µM (active)
same,Potency,[5],23.7 µM (active)
same,Potency,[12],23.7 µM (active)
same,Potency,[13],26.6 µM (active)
COc1cccc(O)c1O,Potency,[1],31.8 µM (active)
same,Potency,[8],inactive
same,Potency,[9],inactive
same,Potency,[3],inactive
same,Potency,[5],inactive
same,Potency,[11],inactive
same,Potency,[12],inactive
same,Potency,[13],inactive
same,Potency,[14],inactive
CC(C)c1c(C(=O)Nc2ccccc2)c(-c2ccccc2)c(-c2ccc(F)cc2)n1CC[C@@H](O)C[C@@H](O)CC(=O)O,Potency,[6],inactive
same,Potency,[7],inactive
same,Potency,[8],inactive
same,Potency,[19],13.2 µM (active)
same,Potency,[9],inactive
same,Potency,[10],inactive
same,outcome,[16],inactive
same,Potency,[3],inactive
same,Potency,[5],inactive
same,Potency,[12],inactive
same,Potency,[13],inactive
same,Potency,[20],inactive
same,Potency,[14],inactive
